# Calls of active or inactive are those of the source.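 The calls were made as follows, unless noted: active = inhibition of the reporter signal at or above 50%; inactive = inhibition below 50%.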
# Key:
# [1] = inhibitors of TNFa-induced NFkB p65 translocation, primary screen, imaging, HUVEC, MLSMR starter and 10KST1 sets (AID 438;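 active = inhibition above 20% together with a positive visual image hit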;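 also: compound added about 3h40 before a 20 min TNFalpha stimulation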;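 as to inhibition: signal is the nuclear over cytoplasmic p65 intensity ratio per well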); conditions: HUVEC TNFa-induced p65 nuclear translocation; cell count: measured here: nuclei count (cytotoxicity indicator), at 2.08 µM; inhibition: at 2 µM, stronger effect = higher value, 0% TNFa-plus-vehicle, 100% no-TNFa wells
# [2] = reduction of polyQ htt aggregates in cells – imaging, exon1htt(103Q)mCFP cells, high-content imaging, primary screen (AID 483;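 active = visual image review flags a hit and inhibition of aggregation exceeds 20%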;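 also: compound exposure lasted 3 days before fixation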;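 as to nuclei count: percent of the per-plate median nuclei count of sample wells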); conditions: exon1htt(103Q)mCFP cell line, aggregate imaging, at 2 µM; inhibition of aggregation: stronger effect = higher value; nuclei count: measured here: cell count, toxicity
# [3] = endothelial E-selectin expression blockers – imaging, HUVEC, immunofluorescence, MLSMR starter and 10KST1 sets, primary screen (AID 487;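 active = visually confirmed hit in the image check and inhibition above 20%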;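 as to inhibition: signal is fraction of cell area covered by stained E-selectin grains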;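 as to nuclei count: 100% = median nuclei count of all wells on the same plate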); conditions: HUVEC TNFalpha-induced E-selectin immunofluorescence imaging, at 2 µM; inhibition: stronger effect = higher value; nuclei count: measured here: cell number, toxicity
# [4] = biological target: Voltage-gated potassium channel subunit beta-2 (Rattus norvegicus) (UniProt P62483); experiment: inhibitors of rat Kvbeta2 reductase activity – biochemical, NADPH fluorescence, primary screen (AID 622;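 active = fluorescence slope higher than the sample average by over 3 SD, cut at about -0.22 in these data, passing the limit was not always enough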;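 also: slope of raw intensity against log time taken from 70 to 1610 s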); conditions: recombinant KvBeta, 4-cyanobenzaldehyde reduction, at 10 µM, stronger effect = higher value
# Chain of Voltage-gated potassium channel subunit beta-2 (Rattus norvegicus) (P62483 whole entry, looked up): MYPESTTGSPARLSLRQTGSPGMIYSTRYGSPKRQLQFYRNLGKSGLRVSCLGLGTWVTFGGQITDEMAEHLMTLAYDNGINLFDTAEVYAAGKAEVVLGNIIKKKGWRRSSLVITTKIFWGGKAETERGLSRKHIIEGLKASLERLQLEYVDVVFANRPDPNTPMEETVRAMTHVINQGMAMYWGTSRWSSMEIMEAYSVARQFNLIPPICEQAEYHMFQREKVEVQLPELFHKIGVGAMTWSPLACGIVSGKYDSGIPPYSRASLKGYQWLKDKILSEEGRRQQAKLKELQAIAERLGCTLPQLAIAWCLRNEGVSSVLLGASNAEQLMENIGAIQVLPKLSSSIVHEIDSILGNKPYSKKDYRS
# [5] = biological target: Voltage-gated potassium channel subunit beta-2 (Rattus norvegicus) (UniProt P62483); experiment: enhancers of rat Kvbeta2 NADPH turnover – biochemical, NADPH fluorescence, primary screen (AID 623;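 active = NADPH fluorescence slope more negative than the mean of all samples by about 3 SD, 99.7% confidence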;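 also: fluorescence intensity change per second fitted from 20 to 320 s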); conditions: Recombinant KvBeta, NADPH fluorescence decrease slope, 10 min; at 10 µM; stronger effect = lower value
# [6] = biological target: Alpha-2C adrenergic receptor (Homo sapiens) (UniProt P18825); experiment: compounds altering alpha2C-coupled GIRK flux – cell-based, HEK293 alpha2C/GIRK1/2, thallium flux, primary screen (AID 624;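 active = fluorescence slope after compound addition differing from the mean of all screened samples at 99.7% confidence, in either direction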;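 also: slope of fluorescence ratio to pre-addition baseline per second over 15 to 24 s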); conditions: thallium flux BTC fluorescence, at 10 µM, actives lie on both sides
# Chain of Alpha-2C adrenergic receptor (Homo sapiens) (P18825 whole entry, looked up): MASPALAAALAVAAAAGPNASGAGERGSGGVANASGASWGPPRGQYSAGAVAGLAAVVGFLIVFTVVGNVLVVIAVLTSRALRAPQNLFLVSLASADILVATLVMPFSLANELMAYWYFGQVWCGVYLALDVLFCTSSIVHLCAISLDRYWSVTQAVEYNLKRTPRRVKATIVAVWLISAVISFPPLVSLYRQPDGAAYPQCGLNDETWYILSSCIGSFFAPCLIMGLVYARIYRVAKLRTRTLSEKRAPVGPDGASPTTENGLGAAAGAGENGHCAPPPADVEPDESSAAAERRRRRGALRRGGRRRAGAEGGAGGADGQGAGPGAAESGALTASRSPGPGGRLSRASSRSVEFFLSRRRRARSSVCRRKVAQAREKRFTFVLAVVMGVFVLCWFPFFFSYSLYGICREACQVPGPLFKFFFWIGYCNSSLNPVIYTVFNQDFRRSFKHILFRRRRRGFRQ
# [7] = blockers of RIG-like receptor reporter activation – cell-based, Sendai virus stimulus, luciferase, 10K MLSCN set, TLR/RLR signaling modifier project, primary screen (AID 602276;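 active = inhibition at or above 50% at 10 µM; inactive = inhibition below 50%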;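 also: firefly luciferase from ISG56 promoter only with Renilla not read in this screen; 0% = Sendai virus plus DMSO and 100% = medium plus DMSO without virus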); conditions: HEK293 RL24 IRF3 luciferase reporter, at 10 µM, stronger effect = higher value
# [8] = TLR3 IRF3 reporter activation blockers – cell-based, poly I:C stimulus, luciferase, 10K MLSCN set, primary screen (AID 602277); conditions: HEK293-TLR3 RL24 IRF3 luciferase reporter, at 10 µM, stronger effect = higher value
Structure (SMILES),cell count [1],inhibition [1],inhibition of aggregation [2],nuclei count [2] [%],inhibition [3],nuclei count [3] [%],fluorescence slope [4],NADPH fluorescence slope [5],slope [6],inhibition [7],inhibition [8]
COc1ccccc1N(CN1CCCC1=O)C(=O)c1c(F)cccc1Cl,370,-0.3% (inactive),9.3% (inactive),84.8,-15.4% (inactive),91.8,-0.477 (inactive),-3.8e-05 (inactive),0.0058 (inactive),12.3% (inactive),4.03% (inactive)
CN(C)CCCOC(=O)CCc1ccccc1,317,-11.5% (inactive),4.5% (inactive),95.6,-26.3% (inactive),111,-0.312 (inactive),-3.9e-05 (inactive),0.00462 (inactive),-0.368% (inactive),5.94% (inactive)
O=C1NC(Cc2c[nH]c3ccccc23)C(=O)N1CCOc1ccccc1 (stereo not drawn),674,4.9% (inactive),3.1% (inactive),120,-14.9% (inactive),138,-0.429 (inactive),-4.2e-05 (inactive),0.00422 (inactive),13.6% (inactive),19.7% (inactive)
CC1CN(C(=O)c2scc3c2OCCO3)CC(C)O1 (stereo not drawn),190,-5.4% (inactive),0.7% (inactive),75,11.5% (inactive),77,-0.598 (inactive),-1.6e-05 (inactive),0.00693 (inactive),17.3% (inactive),20.4% (inactive)
CCCNC(=O)c1ccccc1C(=O)NCCC,386,-1.6% (inactive),23.1% (inactive),94.4,-3.9% (inactive),115,-0.53 (inactive),0.000133 (inactive),0.00613 (inactive),15.6% (inactive),18% (inactive)
COc1ccc(-n2c(=O)c3c4c(sc3n3cnnc23)CC(C)CC4)cc1 (stereo not drawn),370,0.2% (inactive),-5.1% (inactive),80.3,-108% (inactive),116,-0.46 (inactive),-4.9e-05 (inactive),0.00768 (inactive),23.9% (inactive),2.31% (inactive)
Cc1ccccc1C(=O)NC1CCN(Cc2nnnn2CCc2ccccc2)CC1,597,-10.4% (inactive),-10.6% (inactive),107,0.8% (inactive),102,-0.491 (inactive),-3.4e-05 (inactive),0.0062 (inactive),5.02% (inactive),33.8% (inactive)
Cc1csc(NC(=O)c2ccco2)n1,464,-3.3% (inactive),-1.8% (inactive),109,-72% (inactive),131,-0.32 (inactive),-1.3e-06 (inactive),0.00701 (inactive),-20.1% (inactive),-56.9% (inactive)
CCOC(=O)N1CCC(NC(=O)c2cnn3ccccc23)CC1,761,7.4% (inactive),-3.3% (inactive),88.5,-67% (inactive),113,-0.589 (inactive),4.8e-07 (inactive),0.0078 (inactive),-3.54% (inactive),9.82% (inactive)
O=S(=O)(c1cc(Cl)ccc1Br)N1CCOCC1,450,10.6% (inactive),-0.6% (inactive),90.7,-192% (inactive),133,-0.431 (inactive),-7.3e-05 (inactive),0.00323 (inactive),6.91% (inactive),35.8% (inactive)
CCOCCCn1c(=NC(C)=O)c(C(=O)OCC)cc2c(=O)n3ccccc3nc21,473,-3.3% (inactive),2.4% (inactive),108,-119% (inactive),129,-0.114 (inactive),-3.8e-05 (inactive),0.00394 (inactive),-7.28% (inactive),-15% (inactive)
O=C(Nc1ncc(Cc2ccccc2)s1)C1CCCO1 (stereo not drawn),455,-3.3% (inactive),11% (inactive),109,-1.5% (inactive),96.3,-0.563 (inactive),-1.3e-05 (inactive),0.00728 (inactive),-58.5% (inactive),-150% (inactive)
O=C(O)CCCC(=O)Nc1nc(-c2ccc(F)cc2)cs1,392,-1.3% (inactive),-6.1% (inactive),94.3,-90.5% (inactive),141,-0.327 (inactive),-1.1e-05 (inactive),0.00291 (inactive),6.78% (inactive),14.9% (inactive)
CCc1ccccc1N1CC23C=CC(O2)C(C(=O)O)C3C1=O (stereo not drawn),591,-3.4% (inactive),-8.2% (inactive),103,-23.4% (inactive),105,-0.515 (inactive),-2.2e-05 (inactive),0.00685 (inactive),12.3% (inactive),36.8% (inactive)
COc1cc(C2NC(=O)NC(C)=C2C(=O)OCC2CCCO2)ccc1O (stereo not drawn),401,1.8% (inactive),-5.3% (inactive),112,-105% (inactive),114,-0.489 (inactive),-3.4e-05 (inactive),0.00604 (inactive),1.44% (inactive),24.7% (inactive)
CCc1nc(C)c(C#N)c2cc(OC)c(OC)cc12,387,-1.1% (inactive),-2.1% (inactive),79.3,-7.1% (inactive),97.7,-0.446 (inactive),-7.7e-05 (inactive),0.00607 (inactive),15.2% (inactive),21.3% (inactive)
O=C(Cn1c(-c2cncs2)nc2ccccc21)NC1CCCC1,700,-12.4% (inactive),0% (inactive),114,-9.6% (inactive),109,-0.31 (inactive),-4.5e-05 (inactive),0.00471 (inactive),0.467% (inactive),16.2% (inactive)
CCOC(=O)COc1ccc(C2NC(C(=O)O)CS2)cc1 (stereo not drawn),367,-9.6% (inactive),9.8% (inactive),55.1,-4.8% (inactive),97.6,-0.381 (inactive),-1.3e-05 (inactive),0.00376 (inactive),12.5% (inactive),13% (inactive)
CCn1nc(C(=O)OCC(=O)N2CCc3ccccc32)c2ccccc2c1=O,301,-8.8% (inactive),4.1% (inactive),68.3,25.7% (inactive),96.8,-0.297 (inactive),2.7e-05 (inactive),0.00506 (inactive),-3.24% (inactive),13.2% (inactive)
CC(CN1CCCCC1)OC(=O)c1ccc(Cl)cc1Cl (stereo not drawn),585,10.3% (inactive),-8.8% (inactive),87.8,9.3% (inactive),105,-0.438 (inactive),1.5e-06 (inactive),0.00424 (inactive),-18.5% (inactive),-15.9% (inactive)
CCOC(=O)C1CCCN(CCCc2ccccc2)C1 (stereo not drawn),361,-17.4% (inactive),-1.3% (inactive),118,-32.5% (inactive),108,-0.438 (inactive),-2.5e-05 (inactive),0.00567 (inactive),6.58% (inactive),38% (inactive)
CCN1CCCC1CNC(=O)c1cc2c(=O)n(C)c3ccccc3c2n1C (stereo not drawn),656,-5% (inactive),-28.9% (inactive),113,-41.6% (inactive),114,-0.55 (inactive),2.6e-06 (inactive),0.00775 (inactive),2.48% (inactive),40.8% (inactive)
O=C(NCCCN1CCOCC1)c1cc(-c2ccc(O)cc2)on1,614,-1.6% (inactive),-5.2% (inactive),92.4,-46.9% (inactive),114,-0.565 (inactive),-3.8e-05 (inactive),0.00654 (inactive),2.55% (inactive),-5.13% (inactive)
Cc1nn(C(=O)c2ccc3c(c2)OCO3)c(N)c1-c1ccccc1,581,5.1% (inactive),11.7% (inactive),91.3,-19.8% (inactive),106,-0.451 (inactive),1.4e-05 (inactive),0.00618 (inactive),-23.3% (inactive),-108% (inactive)
CCOc1ccc(N(CC(=O)NCc2ccco2)S(=O)(=O)c2ccc(OC)c(OC)c2)cc1,429,3.5% (inactive),-2.6% (inactive),110,-45.5% (inactive),110,-0.409 (inactive),4.2e-05 (inactive),0.0072 (inactive),3.08% (inactive),30.5% (inactive)
Cc1ccc(S(=O)(=O)C(C#N)c2nc3ccccc3nc2N2CCCCC2)cc1 (stereo not drawn),273,10.9% (inactive),8.3% (inactive),98.6,-0.3% (inactive),103,-0.364 (inactive),2e-06 (inactive),0.00764 (inactive),11.2% (inactive),22.6% (inactive)
CCCNc1nc2c(c(=O)n(C)c(=O)n2C)n1Cc1cccc(C)c1,697,-3.6% (inactive),10.2% (inactive),97.4,-95.3% (inactive),148,-0.567 (inactive),-2.9e-05 (inactive),0.00499 (inactive),3.02% (inactive),4.07% (inactive)
CC(=O)Nc1ccc(S(=O)(=O)N2CCC(c3nc4ccccc4[nH]3)CC2)cc1,232,0% (inactive),14.3% (inactive),93.3,17.7% (inactive),84.3,-0.584 (inactive),-6.2e-05 (inactive),0.00595 (inactive),7.22% (inactive),17.6% (inactive)
